In PubChem BioAssay AID651692 (Broad Institute, 2012) one finds outcome data, which are given here for 39 molecules.

Results with a measured potency or affinity are listed apart. Active and inactive are the calls of the source.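 How the source made its calls: active means fitted half-maximal concentration for loss of cell signal no higher than twice the top valid tested concentration; inconclusive means flat curve at 30 to 70% inhibition, or poor fit; inactive means flat within 30%, signal rise, or potency above limit.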

A short description of the assay: cytotoxicity toward MDA-MB-231 breast cancer cells – cell-based, CellTiter-Glo luminescence, cherry-pick, cytotoxicity control for RAD54 inhibitor project, dose response (AID 651692).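 Further: more negative values mean stronger loss of viable cell signal.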 Conditions: MDA-MB-231 viability, 24 h; series mostly up to 26 µM.
`CN(C)CCN(C(=O)CN1C(=O)c2ccccc2C1=O)c1nc2cc3c(cc2s1)OCCO3`: the molecule was classed as inactive.

In the case of `COc1ccc(CCn2c(=N)c(C(=O)NCC3CCCO3)cc3c(=O)n4cccc(C)c4nc32)cc1OC` (centres undefined), the result was inactive.

As for `Cc1cc(C)c2nc(C)cc(Nc3ccc(C(=O)NCCO)cc3)c2c1`, the molecule was called inactive.

For the molecule `Cc1ccc2oc(=O)c3cc(C(=O)NCCCN4C(C)CCCC4C)sc3c2c1` (centres undefined), the molecule was classed as inactive.

As to `Cc1nnc2c(N3CCN(CCO)CC3)nc3ccccc3n12`, the molecule was called inactive.

Consider `COCCCNCCC(CCC(C)C)c1ccc2c(c1)OCO2` (centres undefined), for which the outcome was inactive.

Take `CN(C)CCCNc1c2ccccc2nc2ccccc12`: the molecule was called inactive.

Regarding `CCCCN(C)CCNC(=S)Nc1ccc2nc(N3CCN(CC)CC3)cc(C)c2c1`, the result was inactive.

For the molecule `CCN(CC)CCCNc1nc2cc(OC)c(OC)cc2c2nc(-c3cccnc3)nn12`, the result was inactive.

Regarding `CCOC(=O)c1cc(-c2ccncc2)nc2c1c(C)nn2-c1ccccn1`, the molecule was called inactive.

Take `NNC(=O)c1oc2nc(-c3cccs3)cc(-c3ccco3)c2c1N`: the call was inactive.

As for `CN(C)CCOc1nc(-c2ccccc2)nc2c1oc1ccccc12`, the molecule was called inactive.

For the molecule `CCN(CC)CCCNc1nc2ccccc2c2nc(-c3ccncc3)nn12`, the result was inactive.

Turning to `Nc1cc2c3c(cccc3c1)C(=O)N(CCN1CCCC1)C2=O`, the outcome was inactive.

As for `OCCN1CCN(c2nc(-c3ccccc3O)nc3ccccc23)CC1`, the outcome was inactive.

`COc1cccc2sc3cc(NCCCN4CCOCC4)ccc3c(=O)c12`: the call was inactive.

As for `COc1ccc(CCNc2c3ccccc3nc3ccccc23)cc1OC`, the result was inactive.

In the case of `CCOc1cc2[nH]c(=S)n(Cc3ccc(C(=O)NCCCN(CC)CC)cc3)c(=O)c2cc1OCC`, the molecule was classed as inactive.

On to `CC(=O)Nc1cc(-c2ccc(N3CCN(C)CC3)cc2)cn2c(-c3cccc(C(C)=O)c3)cnc12`, for which the molecule was classed as inactive.

`CN1CCN(c2nc(-c3cccnc3)nc3ccccc23)CC1`: the molecule was classed as inactive.

`COc1ccc(C(=O)Nc2cc(C)c(NC(=O)c3ccccc3OC)cn2)cc1`: the molecule was classed as inactive.

On to `COc1ccccc1Nc1nc(NCC2CCCO2)c2ccccc2n1` (centres undefined), for which the result was inactive.

On to `COc1cc2nc(N(C)C)nc(N)c2cc1OC`, for which the molecule was classed as inactive.

With `Oc1ccc(Nc2nc(N3CCCC3)c3ccccc3n2)cc1`, the result was inactive.

In the case of `Cc1cccn2c(=O)c3cc(C(=O)NCCN4CCOCC4)c(=N)n(CCCN4CCOCC4)c3nc12`, the outcome was inactive.

In the case of `CN(C)CCNC(=O)c1cccc(-c2cnc3c(NC=O)cc(-c4ccc(F)cc4)cn23)c1`, the molecule was called inactive.

Turning to `Cc1cc(N2CCN(C)CC2)nc2ccc(NC(=S)NCCCN3CCN(C)CC3)cc12`, the molecule was called inactive.

Consider `COc1cc2c(C#N)c(N3CCN(C)CC3)nc(N)c2c(N)n1`, for which the molecule was called inactive.

Turning to `CCCCN(C)CCNC(=O)c1cc2c(-c3cccc(OC)c3)nn(C)c2s1`, the molecule was called inactive.

As for `NC(=O)CN1CCN(CCN2C(=O)c3cccc4cccc(c34)C2=O)CC1`, the outcome was inactive.

On to `Cc1nc2ccccc2c2oc(C(=O)N3CCC(N4CCCCC4)CC3)cc12`, for which the outcome was inactive.

In the case of `O=C1c2cccc3cccc(c23)C(=O)N1CCCn1ccnc1`, the result was inactive.

For `CCOCCCn1c(=N)c(C(=O)NCCN2CCOCC2)cc2c(=O)n3cccc(C)c3nc21`, the call was inactive.

As for `Cc1cccn2c(=O)c3cc(C#N)c(=O)n(CCCN4CCOCC4)c3nc12`, the molecule was classed as inactive.

For the molecule `Cc1nc2ccccc2c2oc(C(=O)NCCN3CCCCC3C)cc12` (centres undefined), the molecule was called inactive.

Regarding `CCN(CC)CCN1C(=O)c2cccc3cc(N)cc(c23)C1=O`, the outcome was inactive.

As for `CCN1CCCC1CNC(=O)c1cc2c(-c3cccc(OC)c3)nn(C)c2s1` (centres undefined), the molecule was called inactive.

Consider `CCC(=O)N(Cc1cc2cc(OC)ccc2[nH]c1=O)c1cc(C)ccc1C`, for which the call was inactive.

Regarding `Cc1nc2oc3c(=O)[nH]cnc3c2c2c1COC(C)(C)C2`, the result was inactive.
